This is an account of results in PubChem BioAssay AID602197 (NMMLSC, 2012).

The other results are listed elsewhere or left out. Values without a mark were called inactive. Cut-off read from the data, not from the text of the source: active = response above about 24%; inactive = the rest.

This test can be described thus: yeast V-ATPase proton pumping modulators, confirmation, S. cerevisiae, pH-sensitive GFP, second cherry-pick (AID 602197).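 Note: plate controls were vehicle wells for no effect and positive control wells for full effect.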 Particulars: S. cerevisiae pHLuorin cytosolic pH, V-ATPase proton transport; at 10 µM; stronger effect = higher value.
On to `Cc1cc(=O)c2ccc(NC(=O)c3ccccc3)cc2[nH]1`, for which the response was -0.97%.

With `CCCCNc1ccc(C(=O)Nc2cccc(C)n2)cc1[N+](=O)[O-]`, the response is 2.43%.

Take `CCOC(=O)N1CCN(CC(=O)n2c(C)c(C)c3ccccc32)CC1`: the response was 1.66%.

`COc1cccc(OC)c1C(=O)OCC(=O)/C(C#N)=C(\C)N`: the response is -0.01%.

Consider `Cc1occc1C(=O)Nc1nnc(C2CCCCC2)s1`, for which the response was 3.1%.

In the case of `CCOC(=O)Cn1c(-c2cccnc2Cl)nc2ccccc21`, the response was 1.29%.

As to `COC(=O)COc1ccc2c(=O)c(Oc3ccccc3Br)coc2c1`, the response was -1.59%.

For the compound `COc1ccccc1CNC(=O)COC(=O)c1sc(C)nc1C`, the response is 1.62%.
